A selection: hits, their analogues and other compounds. The true share with any hit is near 3.6%.
A549 viability: kills or reduces viability of A549 cells in Nrf2 counter-screen; A549 ARE-Fluc cells, CellTiter-Fluor viability, 18-24 h; hit rate 0.16% among 390,000; Potency, µM (top dose mostly 46 µM), for the others: at the highest dose activity change, negative = cytotoxicity, most hits filed as inhibitors; further: on the % scale 0 is the no-effect control and ±100 the full control effect
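A549 ARE_Fluc cells in 5% FBS OPTI-MEM were exposed to compounds in concentration-response for 18-24 h at 37 deg C. Viability was read by CellTiter-Fluor fluorescence (Ex 405/Em 525) after 30 min, before the luciferase read.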
TGFb inhibitor: TGF-b pathway inhibition; HepG2 CAGA-GFP TGF-b/SMAD3 reporter, GFP fluorescence, 18 h; TGF-beta stimulated, 500 pg/mL final; hit rate 1.2% among 410,000; AID 588855; Potency, µM (titrated, usually from 46.1 µM), inactives show at the highest dose activity, negative = inhibition, actives largely listed as inhibitors; further: on the % scale 0 is the no-effect control and ±100 the full control effect; nearly all actives have a fitted effect of over 65% in size
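TGF-beta reporter screen: HEPG2 CAGA-GFP, 1% FBS, 500 pg/mL TGF-beta final, 18 h; per-cell GFP summed per well; curves fitted and categorized by class.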
Nrf2 ARE act: Nrf2 pathway activation; hit rate 0.31% among 410,000; AREc32 ARE-luciferase reporter (MCF7-derived line), luminescence, 24 h; Potency, µM (highest dose often 46.1 µM), without a hit: at the highest dose activation, usual class: activators; AID 624171; further: % of control where 0% means no effect; nearly all actives have a fitted effect of over 65% in size
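ARE-driven firefly luciferase activity in AREc32 cells measured after a 24 hr compound exposure at 37 deg C, using Steady-Glo reagent and a 30 min room-temperature hold.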
HepG2 tox-1: HepG2 cytotoxicity, counter-screen for TGF-b inhibitors; HepG2 CAGA-GFP viability, ATP luminescence, 18 h; Potency, µM (doses to about 46.1 µM), without a hit: at the highest dose activity change, negative = cytotoxicity, most hits filed as cytotoxic; hit rate 0.76% among 410,000
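HepG2 CAGA-GFP cells (1000/well, DMEM with 1% FBS) received compound, then TGF-beta at 500 pg/mL final, and were incubated 18 hours at 37 degrees C. Viability was read by CellTiter-Glo luminescence. Media-only wells were set as complete cell-killing and DMSO as no toxicity.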
Nrf2 block: Nrf2 pathway inhibition; A549 ARE-Fluc reporter, luciferase luminescence, 18-24 h; Potency, µM (doses to about 46 µM), for the others: top-dose activity change, negative = inhibition, usual class: inhibitors; hit rate 2.1% among 360,000; AID 504444; further: on the % scale 0 is the no-effect control and ±100 the full control effect; nearly all actives have a fitted effect of over 60% in size
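A549 ARE_Fluc cells, 5000/well, 5% FBS OPTI-MEM; compounds in dose-response, 18-24 h at 37 °C/5% CO2; CellTiter-Fluor viability read (Ex 405/Em 525), then BugLite luciferase luminescence = Nrf2 activity.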
TGFb CAGA inh: TGF-b pathway inhibition, cherry-pick retest; shares compounds with TGFb inhibitor; HepG2 CAGA-GFP TGF-b reporter, GFP fluorescence, 18 h; cells stimulated with TGF-beta, 500 pg/mL; hit rate 63% among 1,600; Potency, µM (series often up to 46.1 µM), inactives show top-dose activity, negative = inhibition, most hits filed as inhibitors; further: on the % scale 0 is the no-effect control and ±100 the full control effect; nearly all actives have a fitted effect of over 65% in size
HepG2 tox-2: toxic to HepG2 cells in TGF-b counterscreen; shares compounds with TGFb inhibitor; HepG2 CAGA-GFP viability, ATP luminescence, 18 h; cells stimulated with TGF-beta, 500 pg/mL; Potency, µM (titrated, usually from 46.1 µM), inactives show at the top dose activity, negative = cytotoxicity, most hits filed as inhibitors; hit rate 27% among 1,600; AID 720535; further: on the % scale 0 is the no-effect control and ±100 the full control effect; nearly all actives have a fitted effect of over 70% in size
TGFb CCL64 inh: TGF-b inhibition, CCL64 orthogonal assay; shares compounds with TGFb inhibitor; CCL64 CAGA-GFP reporter, TGF-b stimulated, GFP fluorescence, 18 h; Potency, µM (series often up to 46.1 µM), without a hit: top-dose activity, negative = inhibition, actives largely listed as inhibitors; hit rate 41% among 1,600; AID 720536; further: nearly all actives have a fitted effect of over 65% in size
TGFb COP inh: validation of TGF-b inhibitors in HepG2 COP promoter reporter; shares compounds with TGFb inhibitor; HepG2 COP-GFP TGF-b reporter, GFP fluorescence, 18 h; cells stimulated by added recombinant TGF-beta; Potency, µM (series often up to 46.1 µM), inactives show at the top dose activity, negative = inhibition, most hits filed as inhibitors; hit rate 3% among 1,600; AID 720537; further: nearly all actives have a fitted effect of over 70% in size
* marks the source's active call; other numbers are inactive results; ? = inconclusive; / = no result shown; ! = not active in a repeat; [ ] = dose if it differs, or a comment. The call rests on the fitted dose curve; in most records, active means well fitted curve in the direction sought with a large enough effect; inconclusive means small, poorly fitted or top-dose-only effect, or another doubt; inactive means no such curve, though single readings can be large; an effect the other way counts as inactive or inconclusive. Potency means the concentration at half of the fitted maximal effect.

SMILES	A549 viability	TGFb inhibitor	Nrf2 ARE act	HepG2 tox-1	Nrf2 block	TGFb CAGA inh	HepG2 tox-2	TGFb CCL64 inh	TGFb COP inh
O=C(N/N=C/C(Br)=C/c1ccccc1)c1ccccc1[N+](=O)[O-]	-4.1%	-16.3%	?	-52.9%	17.0%	/	/	/	/
CCOc1ccccc1NC(=O)CN1CCC(NC(=O)c2ccccc2C)CC1	-5.7%	2.4%	0.3%	5.5%	-14.7%	/	/	/	/
CCCCN(C(=O)C1CCCC1)c1c(N)n(CC(C)C)c(=O)[nH]c1=O	0.7%	-7.6%	-0.8%	-4.0%	-21.3%	/	/	/	/
COc1ccc(OC)c(NC(=O)C2CCCN(S(=O)(=O)c3cccc4nonc34)C2)c1 (centres undefined)	-5.3%	-3.0%	-0.5%	-6.7%	-14.8%	/	/	/	/
O=C(C1CCCCC1)N1CCN=C1SCc1cccnc1	-0.1%	-3.3%	0.2%	2.8%	?	/	/	/	/
Cc1ccc2[nH]c(=O)c(CN(CCc3ccccc3)Cc3nnnn3CC3CCCO3)cc2c1 (centres undefined)	4.5%	22.1%	0.0%	-18.5%	2.7%	/	/	/	/
CCC(=O)NC(c1ccco1)c1cc(Cl)c2cccnc2c1O (centres undefined)	?	?	2.0%	-11.6%	9.2µM*!	-29.8%	-24.7%	9.2µM*	16.5%
O=C(Nc1ccc(Cl)c(Cl)c1)Nc1ccc(N2CCCC2)c(S(=O)(=O)Nc2ccccc2Cl)c1	?	3.16µM*	0.5%	-25.6%	13µM*	4.61µM*	7.31µM*	0.581µM*	85.8%
COc1ccc(-c2nc(-c3ccc4c(c3)OCO4)[nH]c2-c2ccc(OC)cc2)cc1	?	-3.6%	0.7%	-41.2%	25.9µM*	23.1µM*	?	25.9µM*	63.1%
Nc1nn(S(=O)(=O)c2ccccc2)cc1-c1ccc([N+](=O)[O-])cc1	-0.9%	?	11.0%	-19.4%	?	16.4µM*	0.2%	-29.0%	-0.9%
COc1ccc2c(c1)[nH]c1c(=O)n(/N=C/C3C(C)C=C(C)CC3C)c(=O)[nH]c12 (centres undefined)	-24.4%	-23.4%	9.3%	-27.6%	?	/	/	/	/
COc1cccc2c1C(=O)c1c(O)c3c(c(O)c1C2=O)C[C@@](O)(C(=O)CO)C[C@@H]3O[C@H]1C[C@H](N)[C@H](O)[C@H](C)O1	-21.6%	3.55µM*	-1.6%	4.6%	?	0.164µM*	0.517µM*	1.3µM*	-0.6%
CCOCCCNC(=O)C1CCN(S(=O)(=O)c2ccc(C)cc2)CC1	-1.2%	7.4%	0.3%	-3.2%	/	/	/	/	/
COc1ccc(-c2cc3ccccc3oc2=O)cc1NC(=O)c1ccc([N+](=O)[O-])o1	-13.6%	6.31µM*	6.31µM*	-19.3%	?	1.84µM*	?	-27.2%	-1.7%
O=C(Nc1cccc(NC(=O)c2cccs2)c1)c1ccc([N+](=O)[O-])o1	-9.7%	5.62µM*	?	22.4µM*	16.0%	5.17µM*	20.6µM*	11.6µM*	?
Cc1ccc(Nc2nc(-c3cccnc3)nc3ccccc23)cc1	-12.3%	?	0.0%	20µM*	-17.3%	?	?	?	36.0%
Cc1nc2ccccc2c(=O)n1NC(=O)/C=C/c1ccc(Br)cc1	1.0%	-8.7%	5.2%	0.4%	?	/	/	/	/
Cc1cccc(C2(c3cccc(C)c3)CC2C(=O)Nc2ccc([N+](=O)[O-])cc2O)c1 (centres undefined)	?	7.94µM*	2.2%	11.2µM*	?	6.51µM*	11.6µM*	7.31µM*	12.4%
O=C(Nc1ccc(N2CCCCC2)c(S(=O)(=O)Nc2ccccc2Cl)c1)c1cccnc1	-5.2%	12.6µM*	0.4%	-7.5%	?	?	?	?	61.6%
CNC(=S)N1C2CCCC1CC(NC(=O)c1ccc(C)cc1)C2 (centres undefined)	3.5%	-3.3%	-0.1%	-15.9%	16.9%	/	/	/	/
CCO[C@@H]1OC(C(=O)NCc2ccccc2)=C[C@H](c2ccc(Br)cc2)[C@H]1CCCO	-2.1%	?	9.4%	-2.7%	-23.5%	?	-12.3%	?	7.1%
CCOC(=O)C#CC(CCc1ccccc1)OS(N)(=O)=O (centres undefined)	14.0%	0.708µM*	13.7%	-27.6%	-0.5%	-29.3%	-6.2%	?	-21.9%
Cc1ccc(C(=O)N/N=C\c2cccnc2)s1	0.2%	14.5%	0.7%	-4.0%	?	/	/	/	/
COc1ccc(-c2cc(C(=O)N(C)CC(=O)Nc3cccc(F)c3)c3ccccc3n2)cc1	-1.5%	?	2.1%	-10.7%	-24.3%	18.4µM*	?	?	82.1%
O=C(Nc1ccc(F)cc1)Nc1ccc(N2CCCC2)c(S(=O)(=O)Nc2ccccc2Cl)c1	?	3.98µM*	2.6%	-3.9%	23.1µM*	4.11µM*	7.31µM*	5.8µM*	109.3%
Cc1ccc2[nH]c3c(c2c1)CCCC3C(N)=O (centres undefined)	12.9%	-12.7%	2.6%	-5.1%	-2.8%	/	/	/	/
O=C(CCc1ccccc1)NNC(=O)c1ccccc1Br	-1.1%	-3.6%	-1.2%	-0.9%	-6.1%	/	/	/	/
COc1ccc(Nc2nnc(-c3ccc(C)cc3)c3ccccc23)cc1C(=O)N1CCCCC1	?	15.8µM*	2.1%	-21.2%	-9.2%	-87.5%	?	?	45.3%
CCNS(=O)(=O)c1ccc2c(c1)n(C)c(=O)n2C	-3.9%	-2.9%	-0.4%	3.5%	-29.2%	/	/	/	/
CC(=O)N1CCc2c(sc(NC(=O)c3ccc([N+](=O)[O-])o3)c2C#N)C1	20.6µM*	5.62µM*	?	-30.8%	25.9µM*	4.11µM*	3.26µM*	10.3µM*	?

High-throughput results as filed in PubChem BioAssay.
